According to PubChem BioAssay (NCATS):
The source made the active and inactive calls. The rule behind the calls is not given here.

Conditions: Ebola virus entry assay, reporter ratio channel; Channel type: primary

| SMILES | AC50 | outcome |
| --- | --- | --- |
| NCCNc1cccc2ccccc12 | 25.1 µM (active) |  |
| CCCCCCCCOc1ccccc1C(=O)Nc1ccc(C(=O)OCC[N+](C)(CC)CC)cc1 | 2.51 µM (active) |  |
| CCCC(C(=O)OCCN(CC)CC)(c1ccccc1)c1ccccc1 | 2.24 µM (active) |  |
| CCC(C(=O)OCCOCCN(CC)CC)c1ccccc1 (stereo not drawn) | 22.4 µM (active) |  |
| C[C@@H]1C[C@H]2[C@@H]3C[C@H](F)C4=CC(=O)C(Cl)=C[C@]4(C)[C@@]3(F)[C@@H](O)C[C@]2(C)[C@@]1(O)C(=O)CO | 39.8 µM (active) |  |
| CCC(=O)c1ccc2c(c1)N(CCCN(C)C)c1ccccc1S2 | 17.8 µM (active) |  |
| COc1cc(N)c(Cl)cc1C(=O)NC1CCN(Cc2ccccc2)CC1 | 39.8 µM (active) |  |
| CCCCCCOC(=O)NC(=N)c1ccc(NCc2nc3cc(C(=O)N(CCC(=O)OCC)c4ccccn4)ccc3n2C)cc1 | 3.16 µM (active) |  |
| COc1cc(N)c(Cl)cc1C(=O)NC1CCN(CCCOc2ccc(F)cc2)CC1OC (stereo not drawn) | 15.8 µM (active) |  |
| CCN(CC)CCNc1ccc(CO)c2sc3ccccc3c(=O)c12 | 14.1 µM (active) |  |
| CCCCCN=C(N)N/N=C/c1c[nH]c2ccc(OC)cc12 | 3.16 µM (active) |  |
| CCN1C(=O)c2ccccc2C1Nc1ccc(OCCN2CCCCC2)cc1 (stereo not drawn) | 15.8 µM (active) |  |
| COc1ccc(CCN(C)CCCC(C#N)(c2cc(OC)c(OC)c(OC)c2)C(C)C)cc1OC (stereo not drawn) | 14.1 µM (active) |  |
| C[C@@H]1C[C@H]2[C@@H]3CCC4=CC(=O)C=C[C@]4(C)[C@@]3(Cl)[C@@H](O)C[C@]2(C)[C@@]1(OC(=O)c1ccco1)C(=O)CCl | 10 µM (active) |  |
| CCN(CC)CCOCCOC(=O)C1(c2ccccc2)CCCC1 | 10 µM (active) |  |
| CN(C)CCCOC1(Cc2ccccc2)CCCCCC1 | 14.1 µM (active) |  |
| CCN(CC)CCOC(=O)C(Cc1cccc2ccccc12)CC1CCCO1 (stereo not drawn) | 11.2 µM (active) |  |
| O=C(Nc1ccc(Cl)cc1)Nc1ccc(Cl)c(C(F)(F)F)c1 | 8.91 µM (active) |  |
| OC(C#CCN1CCCC1)(c1ccccc1)c1ccccc1 | 35.5 µM (active) |  |

| SMILES | AC50 | outcome |
| --- | --- | --- |
| c1cc(CN2CCCCC2)cc(OCCCNc2nc3ccccc3s2)c1 | 12.6 µM (active) |  |
| COc1cc2c(cc1OC)-c1cc(=Nc3c(C)cc(C)cc3C)n(C)c(=O)n1CC2 | 15.8 µM (active) |  |
| Cc1c(C)n(Cc2ccccc2)c2ccc(C(=O)OCCN(C)C)cc12 | 3.16 µM (active) |  |
| CCCCN(CCCC)CCC(O)c1cc2c(Cl)cc(Cl)cc2c2cc(C(F)(F)F)ccc12 (stereo not drawn) | 4.47 µM (active) |  |
| CCCCCCCCCCCCCCCCCCNC(=O)OC1CCN(C(=O)OC[C@H](COC(=O)N(Cc2cccc[n+]2CC)C(=O)c2ccccc2OC)OC)CC1 |  | inactive |
| Cc1nc2n(c(=O)c1CCN1CCC(C(=O)c3ccc(F)cc3)CC1)CCS2 |  | inactive |
| CC(C)N=C(N)/N=C(\N)Nc1ccc(Cl)cc1 | 39.8 µM (active) |  |
| O=C(CCC1CCN(Cc2ccccc2)CC1)c1ccc2c(c1)NCCCC2 | 7.08 µM (active) |  |
| O=C(c1ccc(F)cc1)C1CCN(CCn2c(=O)[nH]c3ccccc3c2=O)CC1 | 17.8 µM (active) |  |
| CCOc1ccc(Cc2nccc3cc(OCC)c(OCC)cc23)cc1OCC | 39.8 µM (active) |  |
| O=C(c1cc(O)c(O)c(O)c1)c1ccc(O)c(O)c1O | 1.78 µM (active) |  |
| CCCCNc1c(C(=O)OCC)c(C)nc2c1cnn2CC | 22.4 µM (active) |  |
| CCNC(=O)N1CCN(CCCC(c2ccc(F)cc2)c2ccc(F)cc2)CC1 | 11.2 µM (active) |  |
| CCN(CC)CCCC(C)Nc1c2ccc(Cl)cc2nc2ccc(OC)cc12 (stereo not drawn) | 25.1 µM (active) |  |
| CSc1ccc2c(c1)C(N1CCN(C)CC1)Cc1ccccc1S2 (stereo not drawn) | 3.16 µM (active) |  |
| CCCCOc1ccc(C(=O)CCN2CCCCC2)cc1 | 31.6 µM (active) |  |
| C[C@H]1[C@H]2CC[C@H]3[C@@H]4CC=C5C[C@@H](N(C)C)CC[C@]5(C)[C@H]4CC[C@]23CN1C | 10 µM (active) |  |
| CN1CCCN=C1COC(=O)C(O)(c1ccccc1)C1CCCCC1 (stereo not drawn) | 12.6 µM (active) |  |
| CN1CCN(CCCN2c3ccccc3Sc3ccc(S(=O)(=O)N(C)C)cc32)CC1 | 2.24 µM (active) |  |
